# Measured values: PubChem BioAssay AID1063 (University of Pittsburgh Molecular Library Screening Center, 2008)
# About 18,000 (9%) of roughly 200,000 compounds were called active. Shown is part of a subset that was picked to be rich in actives. Values without a mark were called inactive. Cut-off read from the data, not from the text of the source: active = inhibition above about 50%; inactive = the rest.
# Assay: antileishmanial activity against promastigotes – primary screen (AID 1063);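 note: promastigotes grown with compound for 44 hours at 28 °C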
# Details: Leishmania major promastigotes, resazurin fluorescence viability; at 10 µM; stronger effect = higher value
row,SMILES,inhibition
1,COCCCNC(=O)c1ccc2c(c1)ncn2-c1ccccc1OC,-1.51%
2,O=C(NCc1cccnc1)c1cccc(-c2cc3ccccc3oc2=O)c1,3.42%
3,Cc1ccc(C(=O)OC(C)CN2CCOCC2)cc1 (centres undefined),-9.42%
4,CC1Cc2ccccc2N1C(=O)CSc1nnc(C2CC2)n1C (centres undefined),14.8%
5,COCCNc1cc(NCCOC)c([N+](=O)[O-])cc1[N+](=O)[O-],32.9%
6,COc1ccc(Cl)cc1C(=O)NNC(=S)NC(=O)/C=C/c1ccco1,18.7%
7,CCOC(=O)CNC(=O)CSc1ccc2nnc(-c3cccnc3)n2n1,4.24%
8,COc1cc(NC(=S)NCc2ccc(S(N)(=O)=O)cc2)cc(OC)c1,11.8%
9,Cc1ccc(-n2ncc3c2ncn2nc(-c4ccco4)nc32)c(C)c1,-2.03%
10,Cc1ccnc(SCC(N)=O)n1,-7.56%
11,CN1CCN(CC#CCC2(O)c3ccccc3-c3ccccc32)CC1,-6.57%
12,Cc1cnc(C(=O)N2CCCC(C(=O)c3ccc(C(F)(F)F)cc3)C2)cn1 (centres undefined),3.62%
13,CC(C)Oc1ccccc1C(=O)NC(CO)C(=O)O (centres undefined),-2.66%
14,CC(C)N(C(=O)CSc1nc(COc2ccccc2)nc2ccccc12)C(C)C,21.6%
15,COC(=O)Cc1c(O)ccn(Cc2cccc(C(F)(F)F)c2)c1=O,-15.9%
16,S=C(Nc1ccc(Br)cc1Cl)NC1CCN(Cc2ccccc2)CC1,90.3% (active)
17,Cc1cc(NS(=O)(=O)c2ccc(NC(=S)NC(=O)c3ccc(F)cc3Cl)cc2)no1,48.3%
18,CN(C(=O)CSc1nncc2ccccc12)C1CCCCC1,0.99%
19,CSc1cc(C)[nH]c(=O)n1,-7.37%
20,Cc1ccc(C2CC(c3cccc(C)c3)n3nc(N)nc3N2)cc1 (centres undefined),67.6% (active)
21,COc1ccc(C(=O)C2CCCN(C(=O)c3cc4nc(C)cc(C)n4n3)C2)cc1F (centres undefined),57.3% (active)
22,CN1C(=O)/C(=C/c2ccc(C(=O)NC3CCCC3)cc2)Oc2ccccc21,-4.09%
23,COc1ccc(Cl)cc1C(=O)NCC#N,-4%
24,O=C(Nc1ccccc1C(=O)N1CCOCC1)c1ccc(CSc2ccccc2)cc1,15.2%
25,N=c1c2c(-c3ccccc3)c(-c3ccccc3)n(Cc3ccccc3)c2ncn1CCCO,100% (active)

row,SMILES,inhibition
1,COCCCN(C(=S)Nc1c(C)cc(C)cc1C)C(C)c1ccncc1 (centres undefined),1.38%
2,O=C(/C=C/c1ccc2c(c1)OCO2)NCc1cn2cc(Cl)ccc2n1,-4.11%
3,COc1ccc(NC(=O)Nc2ccc3nsnc3c2)cc1,5.81%
4,CC(=O)c1c(O)cc2n(c1=O)-c1ccc(Cl)cc1C2(C)C,-6.77%
5,Cc1ccc(N2C(=O)C3CC3C2=O)cc1 (centres undefined),-5.37%
6,CC(C)CN1CCNC(=O)C1CC(=O)N(C)CC1CCOCC1 (centres undefined),9.06%
7,Cc1ccc(NC(=O)c2csc3c2CCCC3)cc1,12.4%
8,COc1cccc(OCCOc2cccc(/C=N/n3cnnc3)c2)c1,3.61%
9,CCCn1nc(Oc2nc(NC(C)C)nc(N(C)C)n2)ccc1=O,7.02%
10,COc1ccc(C(CCNCc2ccccc2F)c2ccc(F)cc2)cc1 (centres undefined),78.9% (active)
11,CCCCc1nnc(NC(=O)CSc2nc(N)cc(=O)[nH]2)s1,1.7%
12,N/C(Cc1ccc([N+](=O)[O-])cc1)=N\OC(=O)C1CCCCC1,-4.63%
13,O=C(/C=C/c1ccc(Cl)cc1Cl)NCc1ccco1,-1.38%
14,CN(C)CCOCCOc1ccc(Cl)c2ccccc12,98.1% (active)
15,Cc1ccc(CN2CCN(Cc3cn(C)nc3-c3ccccc3)CC2CCO)o1 (centres undefined),-3.67%
16,O=C(Nc1cc(Cl)cc(Cl)c1)C(NCCCO)c1ccccc1 (centres undefined),10.6%
17,COc1ccnc(Oc2ccccc2)c1-c1ncn[nH]1,-5.3%
18,CCN(C(=O)CSc1nc2ccccc2n1CC)C1CCS(=O)(=O)C1 (centres undefined),-3.23%
19,CN(C)CCNC(CC(=O)Nc1ccc(Cl)c(Cl)c1)C(=O)O (centres undefined),-6.23%
20,Fc1cccc(CSc2nnc3ccc(-c4ccncc4)nn23)c1,10.7%
21,CN(C)CC(C)(C)CNC(=O)c1cc(Br)cc(Br)c1O,-1.61%
22,Cc1c(Cl)cccc1NC(=S)N(Cc1ccccc1)Cc1cccnc1,90.4% (active)
23,COc1cc(OC)cc(-c2nc3nc(C)c(CCC(=O)NCc4ccco4)c(C)n3n2)c1,2%
24,COc1cc(CC(=O)NCc2cccs2)cc(OC)c1OC,-3.33%
25,O=[N+]([O-])c1ccccc1/C=N/n1c(COc2ccccc2)n[nH]c1=S,-4.75%

row,SMILES,inhibition
1,CN(C)c1cc[n+](Cc2ccccc2)cc1,-2.95%
2,O=C(CCCCCn1c(=O)[nH]c2ccccc2c1=O)NCCc1c[nH]c2ccccc12,97.7% (active)
3,Cc1ccc(-n2c(N)c(C(=O)N3CCOCC3)sc2=S)c(C)c1,6.62%
4,Cc1nn(-c2ccccc2)c(Cl)c1C(=O)Nc1ccccc1,1.56%
5,Cc1ccccc1CSc1nnc(-c2ccccc2)c(=O)[nH]1,-8.07%
6,N#CC1=C(N)Oc2c(sc3ccccc23)C1c1ccco1 (centres undefined),9.33%
7,COc1ccc(CNC(=O)COC(=O)/C=C/c2ccc(S(=O)(=O)N3CCOCC3)cc2)cc1,2.59%
8,CC(C)Cc1nn2c(=O)cc(O)nc2s1,54.9% (active)
9,COc1cc(NC(=O)c2cc([N+](=O)[O-])ccc2Br)ccc1NC(=O)c1ccco1,99% (active)
10,CCCCNC(=S)N/N=C1\CCCCc2ccccc21,97.5% (active)
11,CC(CC(=O)Nc1ccccc1)n1ccnc1 (centres undefined),-7.2%
12,O=C(CCNC(=O)c1ccc([N+](=O)[O-])cc1)Nc1ccccc1N1CCOCC1,7.58%
13,CCCc1cc(=O)[nH]c(SCC(=O)OCc2ccccc2)n1,1.09%
14,COC(=O)Cn1cc(/C=C/[N+](=O)[O-])c2ccccc21,27.7%
15,COc1ccc(C2Nc3ccccc3C(=O)N2Cc2ccccc2)cc1Cn1nnc2ccccc21 (centres undefined),97% (active)
16,O=C(CCCn1c(=O)c2sccc2n(CC(=O)NCC2CCCO2)c1=O)NCc1ccco1 (centres undefined),-8.29%
17,CCc1cccc(C)c1NC(=S)N(CCCN1CCN(C)CC1)Cc1cccs1,22.3%
18,CS(=O)(=O)N1CCc2cc(C(=O)Nc3ccccc3)ccc21,-3.72%
19,C/C=C/c1ccc(OCC(O)CN2CCCCCCC2)c(OC)c1 (centres undefined),-0.01%
20,CCCCn1c(N)c(N(CC)C(=O)/C=C/c2ccco2)c(=O)[nH]c1=O,-4.32%
21,COCCNC(=S)N1CCC(NC(=O)C23CC4CC(CC(C4)C2)C3)CC1,73.8% (active)
22,Cc1cc(C)n(CC(=O)Nc2ccc([N+](=O)[O-])cc2)n1,-2.52%
23,CC(=O)Nc1ccc(CN2CCN(Cc3ccc(F)c(F)c3)C(CCO)C2)cc1 (centres undefined),6.71%
24,CC1(C)CC(=O)CC2(C1)NCC(c1ccccc1Cl)c1c2[nH]c2ccccc12 (centres undefined),53.5% (active)
25,CSCc1ccc(C(=O)Nc2cc(C)cc(C)c2)cc1,-3.2%

row,SMILES,inhibition
1,O=C(Nc1ccc2c(c1)CCC2)c1ccc(Br)s1,14.6%
2,O=C(NCCCN1CCOCC1)c1cc2c(s1)CCC2,79% (active)
3,Cc1ccc(S(=O)(=O)/N=C(\N)c2ccc(F)cc2)cc1,-1.71%
4,CCOC(=O)c1c(N)nn(C(=O)c2ccccc2)c1-c1ccccc1,1.03%
5,COCc1c(C(=O)N/N=C/C2CC=CCC2)nnn1-c1nonc1N (centres undefined),-6.32%
6,CCOC(=O)c1[nH]cnc1C(=O)Nc1ccccc1C,4.69%
7,Cc1ccc(-c2csc(NC(=O)c3cccs3)n2)cc1,3.66%
8,Cc1cc(/C=C(/C#N)C(=O)Nc2ccc(Cl)cc2)c(C)n1-c1cccnc1,56.9% (active)
9,CCc1c(C)nc2cc(-c3cccs3)[nH]n2c1=O,6.8%
10,Nc1ncnc(Nc2cccc(Cl)c2Cl)n1,-0.16%
11,C=CCN(c1ccc(Cl)cc1)S(=O)(=O)c1cccc(C(=O)OCC(=O)N(C)C)c1,-0.9%
12,CC(C)C(=O)NC(=S)Nc1ccccc1F,-3.27%
13,COc1ccc(CCNC(=O)CC2SC(=Nc3cc(C)cc(C)c3)NC2=O)cc1OC (centres undefined),1.72%
14,Cc1ccc(NC(=O)CN2CCC3(O)CCCCC3C2c2ccc3c(c2)OCO3)c(C)c1 (centres undefined),89.1% (active)
15,Cc1ccc(-c2noc(CCC(=O)Nc3ccccc3N3CCN(C)CC3)n2)cc1,57.9% (active)
16,CC1=C(C(=O)N(C)C)C(c2ccccc2OC(F)F)NC(=O)N1 (centres undefined),-4.21%
17,CC(C)(C)NC(=O)c1cccc(NC(=O)Cc2ccc(Br)cc2)c1,94.5% (active)
18,Cc1cc(C)c2c(n1)nn1c(N3CCOCC3)cc(C)nc21,4.53%
19,Cc1nc(-c2ccccc2)sc1C(=O)/C=C/c1ccccc1,48.9%
20,COc1ccc(N(Cc2cc3cc(OC)ccc3[nH]c2=O)S(C)(=O)=O)cc1,2.96%
21,Cc1ccc2c(c1)C(c1ccccc1)N(C(=O)c1ccc(S(=O)(=O)N3CCOCC3)cc1)CC(=O)N2 (centres undefined),56.5% (active)
22,Cc1cc(C(=O)OC(C)C(=O)Nc2cccc(S(=O)(=O)N3CCOCC3)c2)c(C)o1 (centres undefined),99.7% (active)
23,CCNC(=O)CC1C(=O)N(c2ccc(F)cc2)C(=O)N1Cc1cccs1 (centres undefined),-6.2%
24,O=C(C1CCN(S(=O)(=O)c2cccs2)CC1)N1CCCCCC1,-2.87%
